# Screening results deposited in PubChem BioAssay by National Center for Advancing Translational Sciences (NCATS).
# Sm TGR block: inhibitors of Schistosoma mansoni thioredoxin glutathione reductase | Q962Y6 | purified TGR, DTNB reduction, TNB absorbance 405 nm | Potency, µM (titrated, usually from 114 µM), for inactives: top-dose activity change, negative = inhibition, actives largely listed as inhibitors | 3% of 360,000 active | AID 485364; active = well fitted inhibition curve with a large enough effect; inconclusive = small, poorly fitted or top-dose-only effect; inactive = no such curve, though single readings can be large or run the other way; note: potency is the fitted concentration of half-maximal effect; % is set by controls: 0 for no effect and ±100 for the full control effect; nearly all actives have a fitted effect of over 60% in size
#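 First, TGR (20 nM dispensed) and NADPH were mixed with compound. Second, a 15 min room-temperature incubation followed. Third, further NADPH and then DTNB were added to start the reaction. Finally, TNB absorbance was monitored kinetically.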
# Shiga toxin inh: Shiga toxin inhibition | 9.2% of 290,000 active | AID 2315 | Vero cells, Shiga toxin protein synthesis inhibition reporter | inhibition, % at 38.7 µM; in the data active = inhibition mostly above about 28%, no sharp cut-off; inactive = mostly below about 43%; note: 0% is about no effect
# FMDV antiviral: antivirals against foot and mouth disease virus; Potency, µM (titrated, usually from 57.9 µM), for the others: at the highest dose activity change, negative = inhibition, usual class: inhibitors; AID 1159524; 1.2% of 410,000 active; FMDV antiviral cell-based qHTS; calls by dose curve; tested in HEK293T cells; note: read-out not given here; potency is the fitted concentration of half-maximal effect; % is set by controls: 0 for no effect and ±100 for the full control effect; nearly all actives have a fitted effect of over 45% in size
# CHX counter: counter-screen hit for Shiga toxin inhibitors, cycloheximide; cell reporter, cycloheximide protein synthesis inhibition counterscreen; max response, %; 12% of 300,000 active; AID 2314; in the data active = max response mostly above about 13%, no sharp cut-off; inactive = mostly below about 14%; note: read at 38.3 µM for the half of the compounds with a filed dose; 0% is about no effect
# * marks the source's active call; other numbers are inactive results; i = inactive; ? = inconclusive; . = no result given; [ ] = another dose, or the depositor's remark. Shown are actives, neighbours in structure and some others; about 12% of the full set was active somewhere.
SMILES,Sm TGR block,Shiga toxin inh,FMDV antiviral,CHX counter
CCCCCC(=O)NC(=S)Nc1ccc(N2CCOCC2)cc1,-16.6%,-8.3,20.5%,11.6
CCC(C)Nc1ncnc2c1cnn2-c1ccc(F)cc1 (stereo not drawn),-7.4%,.,-3.9%,.
CC(=O)Nc1ccc2nc(-c3cccs3)[nH]c2c1,0.6%,68.3*,56.3%,26.7*
COc1ccccc1NC(=O)CSC1=Nc2ccccc2C2=NC(CCC(=O)NCc3cccs3)C(=O)N12 (stereo not drawn),5.3%,.,?,.
COc1cc(C2NC(=O)N(C)C(C)=C2C(=O)OCc2ccccc2)cc(Br)c1O (stereo not drawn),-5.2%,0.8,-26.5%,-0.9
O=C(NCc1ccco1)c1ccccc1-c1nc(-c2ccccc2)no1,6.2%,17.4,0.0%,11.3
O=C1C(=Cc2cccc(Cl)c2)Cc2ccccc21,.,.,41.9%,.
O=C1/C(=C/c2ccncc2)CCC/C1=C\c1ccncc1,11.2µM*,-20.5,14.1µM*,-7.4
Cc1cc(C)c(S(=O)(=O)NCC23C=CC(O2)C2C(=O)N(c4ccccc4)C(=O)C23)c(C)c1 (stereo not drawn),4.47µM*,-2.0,40.2%,3.4
Cc1ccc(S(=O)(=O)n2nc(-c3ccco3)nc2SCc2ccccc2)cc1,0.0%,85.7*,95.6%,34.0*
CCCCn1c(=O)[nH]c2nc3cc(N)ccc3nc2c1=O,-18.3%,81.0*,43.4%,79.9*
COc1ccc(-n2cnc3cc(N)ccc32)cc1,0.0%,12.0,.,12.5*
CCn1nc(C)c(CNC(=O)Nc2ccc3c(c2)OCO3)c1C,2.1%,91.3,0.0%,45.3*
Oc1[nH]c(=S)sc1/C=C1\C(c2ccccc2)=Nc2ccccc21,1.0%,-2.9,5.0%,8.5
COc1cc(/C=N/Nc2ccc(S(N)(=O)=O)cc2)cc(OC)c1OC,-11.4%,-4.4,28.2µM*,2.2
COC(=O)c1ccc(CNC(=O)CSc2nc3ccccc3[nH]2)cc1,-0.4%,-13.4,29.5%,-5.4
CCOC(=O)/C(=N\Nc1ncnc2ccccc12)c1ccc(OC)cc1,4.9%,44.8,-57.5%,26.5*
CCC(=O)Oc1ccc(/C=C(\C#N)c2nc3ccccc3[nH]2)cc1OC,-0.6%,.,35.6%,.
Nc1ccc(N=Nc2ccc(N)cc2)cc1,-12.3%,96.0,38.2%,33.0*
COc1cc(/C=C/C(=O)Nc2cccnc2)cc(OC)c1OC,0.6%,13.4,13.5%,-1.0
Cc1cnc(-n2ncc(C(=O)NCCN3CCOCC3)c2C2CC2)nc1-c1cccs1,.,.,5.3%,.
O=C(COc1ccccc1[N+](=O)[O-])Nc1cccc(Cl)c1N1CCOCC1,-2.0%,-6.0,39.8µM*,-1.2
CCCCN1CCc2c([nH]c3ccc(C)cc23)C1=O,-26.3%,132.4*,65.3%,69.6*
O=C(NCCN1C(=O)S/C(=C\c2ccccc2)C1=O)c1cc(S(=O)(=O)N2CCOCC2)c(Cl)cc1Cl,-5.4%,-5.7,?,-0.7
CC(=O)c1cccc(NC(=O)CCc2nc3cccnc3n2Cc2cccs2)c1,-7.0%,.,-20.0%,.
SMILES,Sm TGR block,Shiga toxin inh,FMDV antiviral,CHX counter
COc1ccc(N=Cc2c(O)n(C)c(=O)n(C)c2=O)cc1,3.8%,29.3,32.0%,24.6
COCCNC(=O)C1(C(F)(F)F)C/C(=C\CCO)CCCO1 (stereo not drawn),.,-10.3,.,-3.4
CN(CCCN1CCCCC1)C(=O)CCc1nnc(C2CCCCC2)o1,10.8%,8.6,-9.2%,-3.0
O=C(C1CCC(Cn2c(=O)c3sccc3n(Cc3ccccc3)c2=O)CC1)N1CCCCC1 (stereo not drawn),-0.5%,.,-27.1%,.
COc1ccc2nc(SCC(=O)/C(C#N)=C(\C)N)[nH]c2c1,4.8%,96.8*,-6.9%,46.6*
CCCCn1c(SCC(=O)NCc2ccco2)nnc1-c1ccoc1C,28.2µM*,-2.7,-14.7%,-1.0
CC1CCCN(C(=O)COC(=O)Cc2c(F)cccc2Cl)C1 (stereo not drawn),3.8%,67.2*,28.6%,43.9*
O=C(c1cc2sccc2n1Cc1ccccc1)N1CCCc2ccccc21,4.0%,135.4*,-9.0%,40.8*
O=c1c2ccccc2nc2n1C(CSCc1ccc(Cl)cc1Cl)CS2 (stereo not drawn),?,35.9,17.8µM*,-2.5
COCCNc1cc(C)nc2cc(-c3ccc(C)cc3)nn12,6.3%,99.9,47.8%,15.3*
Brc1ccc(N=NNc2ccccc2)cc1,-23.3%,92.3*,37.3%,35.2*
COc1cccc(OCCCCn2c(-c3ccc(Cl)cc3)nc3ccccc3c2=O)c1,-5.6%,.,0.0%,.
Cc1c(Cl)cccc1N1CCn2c1nc1c2c(=O)n(CC(=O)O)c(=O)n1C,10.2%,.,-26.7%,.
CCN(CC)CCN(C(=O)c1ccc2c(c1)OCCO2)c1nc2ccc(C)cc2s1,13.3%,4.3,-11.5%,12.0
CSc1oc(-c2ccco2)nc1S(=O)(=O)c1ccc(Br)cc1,50.1µM*,-5.9,0.7%,-1.4
N#CCOC(=O)/C=C/c1ccc2c(c1)OCO2,5.7%,66.6,22.1%,22.1*
CCCC(=O)N1c2nc(-c3ccco3)nn2C2(CCCCC2)[C@@H]2CCCC[C@@H]21,35.5µM*,.,-21.5%,.
Cn1cc(C(=O)O)c(=O)c2cc(S(=O)(=O)N3CCCCC3)ccc21,3.5%,.,-2.8%,.
CN(C)/C=N/C(=S)Nc1ccccc1,.,88.0,0.0%,19.4*
Cc1ccc(C)c(Cn2c(=O)n(CCCCCC(=O)NCc3ccc4c(c3)OCO4)c(=O)c3sccc32)c1,-2.0%,.,-24.3%,.
CC1(C)CC(Nc2ccc(Nc3ccccc3)cc2)CC(C)(C)N1,6.31µM*,-9.9,-13.5%,-2.2
Cc1cc(CSc2ccccc2)ccc1NC(=O)c1ccc(CN2CCOCC2)cc1,-6.9%,2.5,12.6µM*,-0.7
COc1cc(OC)c(NC(=O)NCCn2nnc3cc(S(=O)(=O)N(C)C)ccc32)cc1Cl,-3.9%,.,-15.3%,.
COC(=O)C1C(O)=C(C=Nc2ccc3ccccc3c2)C(=O)CC1(C)C (stereo not drawn),7.9%,17.3,-9.5%,15.5*
Cc1ccc(-c2nn(-c3ccccc3)cc2NC(=O)c2ccccc2)cc1,-5.5%,43.7*,13.6%,18.6*
SMILES,Sm TGR block,Shiga toxin inh,FMDV antiviral,CHX counter
COc1ccc(NC(=O)NN2CCN(C)CC2)cc1OC,0.0%,20.8*,-17.3%,26.7*
O=C(NNc1ncnc2c1cnn2-c1ccccc1)c1ccccc1,2.6%,.,29.9%,.
Cc1ccccc1Nc1nc(N)nc(CSCc2c(C)noc2C)n1,-3.7%,8.9,?,4.6
CCOC(=O)N1CCN([N+]([O-])=NOc2cc(O/N=[N+](\[O-])N(C)C)c([N+](=O)[O-])cc2[N+](=O)[O-])CC1,.,-4.2,.,-1.1
O=[N+]([O-])c1cccc(NN=Nc2ccccc2)c1,9.3%,39.5*,23.3%,29.4*
CCOC(=O)c1cnn(-c2ccc(C(=O)Nc3ccc(OC(F)(F)F)cc3)cc2)c1N,7.5%,.,-11.6%,.
O=C(Nc1cccc2nsnc12)c1ccc(-c2ccc(Br)cc2)o1,35.5µM*,24.8,13.7%,9.2
CC(C)CC(=O)c1c[nH]c(C(=O)NCCCN2CCOCC2)c1,1.1%,-3.1,-11.3%,5.9
O=C(Nc1cccc(Cl)c1Cl)c1ccncc1,6.2%,29.8,-19.5%,12.0
CN(Cc1c(F)cccc1Cl)C(=O)CNC(=O)c1cccs1,4.0%,93.9*,38.3%,39.1*
COc1ccc2c(c1)c1ncn(Cc3ccco3)c(=O)c1n2C,39.8µM*,-8.3,-20.4%,12.8
